# LASV entry inh: blocks Lassa virus binding to or entry into cells | Lassa virus pseudotype entry inhibition, cell reporter | Potency, µM (highest dose often 37.9 µM), without a hit: at the top dose activity change, negative = inhibition, actives largely listed as inhibitors | AID 540256 | 300,000 tested, 1.2% active; calls by dose curve; tested in HEK293 cells; note: nearly all actives have a fitted effect of over 50% in size
# VACV Venus inh: inhibitors of vaccinia virus (Venus reporter); Vaccinia virus Venus reporter expression, fluorescence; Potency, µM (highest dose often 36.5 µM), without a hit: at the top dose activity change, negative = inhibition, usual class: inhibitors; 330,000 tested, 0.46% active; calls by dose curve; tested in A549 cells; note: nearly all actives have a fitted effect of over 30% in size
# Vaccinia mCherry: vaccinia inhibition (mCherry reporter) | Vaccinia virus mCherry reporter infection, fluorescence | Potency, µM (top dose mostly 36.5 µM), for inactives: top-dose activity change, negative = inhibition, most hits filed as inhibitors | 310,000 tested, 0.63% active | AID 720579; calls by dose curve; tested in A549 cells; note: nearly all actives have a fitted effect of over 35% in size
# MARV entry inh: inhibitors of Marburg virus binding or cell entry. 300,000 tested, 1.8% active. Potency, µM (titrated, usually from 37.8 µM), without a hit: top-dose activity change, negative = inhibition, hits mostly inhibitors. Marburg virus pseudotyped entry inhibition, cell reporter; calls by dose curve; tested in HEK293 cells
# * marks the source's active call; other numbers are inactive results; i = inactive; ? = inconclusive; · = not tested or not shown; ! = not active in a repeat; [ ] = dose if it differs, or a comment. In the library only some 2.5% were active in any assay of this set; here they are far more common. % is set by controls: 0 for no effect and ±100 for the full control effect; potency is the fitted concentration of half-maximal effect.
SMILES,LASV entry inh,VACV Venus inh,Vaccinia mCherry,MARV entry inh
COc1ccc(C(CNC(=S)NCc2ccccc2)N2CCCC2)cc1 (stereo not drawn),?,-5%,i,?
COc1cc(C(=O)Nc2ccc(C(F)(F)F)cc2)ccc1OCC(=O)N1CCOCC1,-3%,-8%,-23%,19%[46.1 µM]
CC(=O)NC(Cc1ccc([N+](=O)[O-])cc1)C(=O)NCC(N)C(=O)c1ccccc1 (stereo not drawn),·,-19%,i,·
CCN1CCN(c2ccc(S(=O)(=O)N3CCCCC3)cc2NC(=O)/C=C/c2ccc(OC)c(OC)c2)CC1,17%,-22%,-10%,?
COC(=O)C1=C(C)N(Cc2ccccc2)C(=S)NC1CCc1ccccc1 (stereo not drawn),·,·,·,38%[14.2 µM]
CC(=O)OCC(=O)Nc1ccc([N+](=O)[O-])cc1Cl,27%[46.1 µM],-6%,-5%,?
C[C@]12c3[nH]c4ccc(Cl)cc4c3CCN1C(=O)[C@@H](CC(=O)NCC13CC4CC(CC(C4)C1)C3)C[C@@H]2C(=O)N1CCOCC1,·,13µM*,?,·
CC(=O)N(/N=C1\Sc2ccccc2C1=O)c1ccc(C)cc1C,10µM*,0%,-8%,?
CC(C)Cn1cnc2c(c(-c3ccccc3)c(-c3ccccc3)n2Cc2ccco2)c1=N,6.3µM*,?,?,2.8µM*
COc1ccc(C(CNC(=O)COc2ccc(F)cc2Br)N2CCCC2)cc1 (stereo not drawn),·,-10%,-7%,4.5µM*
CCOc1cc(/C=N/Nc2nnc(C)n2N)ccc1OC(C)=O,?,?,28µM*,?
CC(=O)OC(C)(C)/C=C/C(=O)C(C)(O)C1[C@H](O)C[C@@]2(C)C3CC=C4C(CC[C@@H](O)C4(C)C)[C@]3(CO)C(=O)C[C@]12C (stereo partly drawn),?,35µM*,7.1µM*,0.25µM*
CCOC(=O)/C(C#N)=C1\Nc2ccccc2N=C1N(CC(C)C)CC(C)C,-3%,-1%,-8%,?
COc1ccc(OC)c(CC(=O)Nc2ccc3c(c2)CCC3)c1,0%,-2%,-9%,-4%[46.1 µM]
CCOC(=O)NN=Cc1ccccc1-c1cc(OC)ccc1OC,·,·,·,-4%[14.2 µM]
COc1cc2oc3ccccc3c2cc1N(CC(=O)N(C)C)S(=O)(=O)c1ccc(C)cc1,24%,-2%,·,-8%[46.1 µM]
CCOC(=O)c1c(C)n(C)c2cc(Br)c(C(=O)OC)cc12,-4%,?,·,?
C#CCSc1nnc(-c2ccc(C)cc2)o1,?,?,10µM*,?
CC(CCC(=O)OC[C@H]1O[C@H](C#Cc2ccccc2)C=C[C@H]1Oc1ccc(C)cc1)=NO[C@@H](C)c1cn([C@H](CO)Cc2ccccc2)nn1,?,·,·,9%[14.2 µM]
CC(=O)N=c1nc(-c2ccccc2)n(-c2ccccc2)s1,·,?,-23%,·
CC(=O)Nc1sc(N/N=C\c2ccccc2)nc1-c1cccs1,20%,3%,-15%,11%
O=C(O)CCCN=C1NC2(CCCC2)CC2=C1CCCC2,·,·,·,0%
O=C(O)c1ccc(NC(=O)c2cc3c([nH]c2=O)CCCC3=O)cc1,·,-9%,33%,·
O=C(C1CCN(S(=O)(=O)c2ccc(Br)s2)CC1)N1CCN(c2cccc(C(F)(F)F)c2)CC1,8.9µM*,-27%,?,?
CC(=O)Nc1ccc(NC(=O)CNC(=O)c2sc3ccccc3c2Cl)cc1,-1%,3%,i,?
SMILES,LASV entry inh,VACV Venus inh,Vaccinia mCherry,MARV entry inh
CCOc1ccc(NC(=O)CSc2nnc3c(n2)[nH]c2ccc(S(=O)(=O)N4CCCCC4)cc23)cc1,·,-15%,-25%,·
CCN(CC)CCCNc1ccc2ncn3c4ccc(O)cc4c(=O)c1c23,?,?,0.89µM*,?
CCC(=O)Nc1nnc(SCC(=O)c2ccc3c(c2)Cc2ccccc2-3)s1,6.5µM*,6%,0%,?
O=C1c2[nH]nc(-c3ccccc3O)c2C(c2ccc(Cl)cc2)N1Cc1ccco1 (stereo not drawn),?,?,?,-23%[46.1 µM]
COc1ccc(-c2cc(C(F)(F)F)nc(S(C)(=O)=O)n2)cc1,23µM*,?,?,13µM*!
O=C(OCn1ncc(Cl)c(Cl)c1=O)c1ccc(F)cc1,·,·,·,-1%
Cc1ccnc2c(Cl)cccc12,·,-11%,-14%,·
C#CCOCCOCCOCCNc1nc(N2CCN(C(=O)CCCCCCCCCCNC(=O)[C@H](CCCCN)n3cc(C)nn3)CC2)nc(N2CCN(C(=O)CCCCCCCCCCNC(=O)[C@@H]([C@H](C)O)n3cc(C)nn3)CC2)n1,·,11µM*,?,·
NCCCn1c(C(=O)c2ccc(Cl)cc2)c2ccc(C(F)(F)F)cc2[n+]1[O-],·,-22%,-9%,·
COc1ccc(CCN2C(=O)c3ccccc3NC2c2cc(Cl)c(O)c(OC)c2)cc1 (stereo not drawn),5.6µM*,-17%,?,?
O=C(Nc1nc2ccc(Cl)cc2s1)c1ccco1,11µM*,-25%,-12%,?
O=C(CN(c1cccc(C(F)(F)F)c1)S(=O)(=O)c1ccc(Cl)c([N+](=O)[O-])c1)NCc1ccccc1Cl,?,-4%,-13%,?
COc1ccc(NS(=O)(=O)c2ccc(C)c(C(=O)N(C)Cc3ccc(C)cc3)c2)cc1,11µM*,-18%,?,?
CCCCC1(CC(=O)OC)C(=O)N(c2ccccc2)N(c2ccccc2)C1=O,-3%,-1%,-12%,?
CC(C)COc1ccc(C(=O)N[C@@H](CC(C)C)C(=O)O)cc1,·,·,·,27%
COc1ccc(/C=N/Nc2cc(N3CCCC3)nc(N3CCCC3)n2)cc1,3.2µM*,?,?,?
CC1=NN(c2nc(-c3ccc(C)cc3)cs2)C(=O)C1N=Nc1ccc(C(N)=O)cc1 (stereo not drawn),4.6µM*,-1%,?,6.5µM*
CC1CC(C)CN(S(=O)(=O)c2ccc(C(=O)Nc3nnc(-c4cccs4)o3)cc2)C1 (stereo not drawn),?,-23%,-30%,7.9µM*
Cc1cccc(NC(=O)CSCC(=O)Nc2ccccc2N2CCCC2)c1,17%,-19%,0%,?
COc1ccc2cc(C(=O)C3CCCN(C4CCOCC4)C3)ccc2c1 (stereo not drawn),2%[46.1 µM],-22%,-23%,7.9µM*
CCc1ccc(/C=N/NC(=O)c2ccccn2)cc1,1.4µM*,-26%,i,?
Cc1ccc(C(=O)N/N=C/c2c(O)ccc3ccccc23)cn1,·,?,2.2µM*,·
CCOC(=O)C1CCN(CC(=O)Nc2c(C(=O)OC)[nH]c3cccc(Cl)c23)CC1,2%,·,·,-23%
Cc1ccc(NC(=S)Nc2ccc(S(=O)(=O)N3CCOCC3)cc2)cc1S(=O)(=O)N1CCOCC1,11µM*,-4%,0%,-1%[46.1 µM]
O=C(CCCOc1ccc(Cl)cc1Cl)N/N=C/c1ccccc1O,?,?,7.1µM*,?
SMILES,LASV entry inh,VACV Venus inh,Vaccinia mCherry,MARV entry inh
O=C(c1ccc2c(c1)OCO2)C1CCCN(C2CCN(CCc3ccccc3)CC2)C1 (stereo not drawn),?,-24%,i,7.1µM*
Cc1ccc(S(=O)(=O)c2c(C)nn(C(C)(C)C)c2OC(=O)c2ccc(Br)o2)cc1,11µM*,11µM*,?,?
CCn1c(C)nc2cc(C(=O)NNC(=S)Nc3ccccc3)ccc21,4.5µM*,-27%,-26%,?
Nc1ccc(Cc2nc3cc4ccccc4cc3[nH]2)cc1,2.6µM*,14%,5.6µM*,?
Cc1ccc(NC2=Nc3ccccc3CS2)cc1,?,-19%,·,10µM*
NC[C@H]1O[C@@H](n2ccc(N)nc2=O)[C@H](O)[C@@H]1O,·,-9%,35%,·
COc1ccc(S(=O)(=O)Nc2ccc(S(=O)(=O)Nc3ccc(F)cc3)cc2)cc1C,-11%,?,-13%,-20%

# Compound activity: PubChem, National Center for Advancing Translational Sciences (NCATS)
